Test results taken from PubChem BioAssay (NCATS).
Values joined by “and” are separate entries in the source; they are usually repeats but may differ in a detail not shown here. Equal values may be shown once. Records with an inconclusive call do not appear. A call without a number means that no potency is given here. Active and inactive are the calls of the source. Unless noted, the call rests on the fitted dose curve; in most records, active means well fitted curve in the direction sought with a large enough effect; inconclusive means small, poorly fitted or top-dose-only effect, or another doubt; inactive means no such curve, though single readings can be large; an effect the other way counts as inactive or inconclusive.

Assays:
[1] = qHTS assay for measurement of the activity of small molecule inhibitors on Zika virus induced Caspase-3 activity in human iPSC derived neural progenitor cells (hNPCs) (AID 1224857); further: nearly all actives have a fitted effect of over 65% in size
Summary of the method: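 hNPCs seeded 350 cells/well, cultured 16–20 h; compounds added 1 h before ZIKV (2 FFU/cell), 37 C 6 h. Caspase-Glo 3/7 luminescence after 30 min RT; % inhibition from induction scaled to uninfected (0%) and infected (100%) wells.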

[2] = qHTS Screen of the MIPE 4.0 Collection Against Ewings Sarcoma (RDES) (AID 1259252); further: nearly all actives have a fitted effect of over 35% in size; further: potency means the concentration at half of the fitted maximal effect
Summary of the method: (§1)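 CellTiter-Glo luminescence after 48 h compound exposure (titration) gave viability; percent activity used DMSO-treated cells as no inhibition and medium-only wells as full inhibition. Cells grown in RPMI/5% FBS, dosed 4 h post-seeding.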

[3] = qHTS Screen of the MIPE 4.0 Collection Against Ewings Sarcoma (TC71) (AID 1259253); further: nearly all actives have a fitted effect of over 40% in size; further: potency means the concentration at half of the fitted maximal effect
Summary of the method: as §1

[4] = qHTS Screen of the MIPE 4.0 Collection Against Ewings Sarcoma (EW8) (AID 1259255); further: nearly all actives have a fitted effect of over 35% in size; further: potency means the concentration at half of the fitted maximal effect
Summary of the method: as §1

[5] = qHTS Screen of the MIPE 4.0 Collection Against Ewings Sarcoma (TC32) (AID 1259256); further: nearly all actives have a fitted effect of over 45% in size; further: potency means the concentration at half of the fitted maximal effect
Summary of the method: as §1

[6] = qHTS assay to identify small molecule inhibitors of chordoma cells - UCH-1 (AID 1259355); further: nearly all actives have a fitted effect of over 55% in size
Summary of the method: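 Seed 800 cells per well; incubate overnight at 37 C, 5% CO2. Add test compounds (15 concentrations), then the auranofin–topoisomerase-agent combination. Incubate 48hr, add CellTiter-Glo, wait 30min, read luminescence.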

[7] = qHTS assay to identify small molecule inhibitors of chordoma cells - UCH-2 (AID 1259356); further: series mostly up to about 46 µM
[8] = P-glycoprotein substrates identified in KB-8-5-11 adenocarcinoma cell line, qHTS therapeutic library screen (AID 1346987); further: nearly all actives have a fitted effect of over 65% in size; further: potency means the concentration at half of the fitted maximal effect
Summary of the method: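 Steps: plate 500 KB-8-5-11 cells/well in DMEM + 10% FCS (colchicine removed); pin compounds in dose-response; incubate 72 h, 37 degree C, 5% CO2; add CellTiter-Glo, 5 min; read luminescence.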

[9] = NS1 protein of Zika virus - qHTS assay to identify small molecule inhibitors in human HEK 293 cells (AID 1347053); further: series mostly up to about 46 µM; nearly all actives have a fitted effect of over 55% in size
Summary of the method: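 Following 20 h seeding, HEK 293 cells took compound, then 1 h later ZIKV MR766 (MOI = 0.5). Incubation ran 24 h at 37 C before TR-FRET detection of NS1; a drop in signal indicates inhibition.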

[10] = qHTS assay for measurement of the activity of small molecule inhibitors on Zika virus induced Caspase-3 activity in human astrocytoma cells (AID 1224859)
Summary of the method: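 Luminescence read-out (Caspase-Glo 3/7, 30 min RT) of caspase activity in SNB-19 cells infected 6 h with ZIKV, 2 FFU/cell, after 1 h compound pretreatment; % inhibition from induction normalised to uninfected (0%) and infected (100%) wells.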

[11] = Natriuretic polypeptide receptor (hNpr1) antagonism - Pilot counterscreen GloSensor control cell line (AID 1347045; calls by dose curve; further: potency means the concentration at half of the fitted maximal effect)
Summary of the method: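 Luminescence was read before and 20 min after adding 50 uM SNP, which stimulates soluble guanylyl cyclase. The HEK293 cells expressing the GloSensor cGMP sensor had been preloaded with 2% reagent for 2 h and treated with compound.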

[12] = biological target: Atrial natriuretic peptide receptor 1 (Homo sapiens) (UniProt P16066); test: Natriuretic polypeptide receptor (hNpr1) antagonism - Pilot screen (AID 1347049; calls by dose curve;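 further: agonist-evoked cGMP luminescence read 20 min after hNppA addition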; further: potency means the concentration at half of the fitted maximal effect)
Summary of the method: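 Readout is cGMP-driven firefly luciferase luminescence in HEK293 cells carrying hNpr1 and a PDE5-domain GloSensor, read before and 20 min after 0.1 nM hNppA stimulation. Cells had 2% substrate reagent for 2 h and test compound for 30 min.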

[13] = biological target: Atrial natriuretic peptide receptor 2 (Homo sapiens) (UniProt P20594); test: Natriuretic polypeptide receptor (hNpr2) antagonism - Pilot subtype selectivity assay (AID 1347050; calls by dose curve; further: potency means the concentration at half of the fitted maximal effect)
Summary of the method: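 Pilot selectivity screen against hNpr2: HEK293 cGMP-sensor cells are treated with LOPAC1280 compounds, then with hNppC peptide at 1 nM final. The cGMP-driven luminescence change over 20 min at room temperature is the read-out.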

[14] = biological target: Tyrosine-protein phosphatase non-receptor type substrate 1 (Homo sapiens) + Leukocyte surface antigen CD47 (Homo sapiens) (UniProt P78324+Q08722); test: CD47-SIRPalpha protein protein interaction - LANCE assay qHTS validation (AID 1347057; active means well fitted curve in the direction sought with a large enough effect in the signal ratio, with a control signal flat, not every such curve was filed as active; the % refers to the signal ratio; further: series mostly up to about 38 µM)
Summary of the method: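 First, His-tagged CD47 and Eu-labelled anti-His antibody met the compound for 30 min; next, site-specifically biotinylated SIRPalpha was added for 30 min; finally streptavidin-APC was added before reading the TR-FRET ratio.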

Atrial natriuretic peptide receptor 2 (Homo sapiens), sequence (P20594 whole entry, looked up): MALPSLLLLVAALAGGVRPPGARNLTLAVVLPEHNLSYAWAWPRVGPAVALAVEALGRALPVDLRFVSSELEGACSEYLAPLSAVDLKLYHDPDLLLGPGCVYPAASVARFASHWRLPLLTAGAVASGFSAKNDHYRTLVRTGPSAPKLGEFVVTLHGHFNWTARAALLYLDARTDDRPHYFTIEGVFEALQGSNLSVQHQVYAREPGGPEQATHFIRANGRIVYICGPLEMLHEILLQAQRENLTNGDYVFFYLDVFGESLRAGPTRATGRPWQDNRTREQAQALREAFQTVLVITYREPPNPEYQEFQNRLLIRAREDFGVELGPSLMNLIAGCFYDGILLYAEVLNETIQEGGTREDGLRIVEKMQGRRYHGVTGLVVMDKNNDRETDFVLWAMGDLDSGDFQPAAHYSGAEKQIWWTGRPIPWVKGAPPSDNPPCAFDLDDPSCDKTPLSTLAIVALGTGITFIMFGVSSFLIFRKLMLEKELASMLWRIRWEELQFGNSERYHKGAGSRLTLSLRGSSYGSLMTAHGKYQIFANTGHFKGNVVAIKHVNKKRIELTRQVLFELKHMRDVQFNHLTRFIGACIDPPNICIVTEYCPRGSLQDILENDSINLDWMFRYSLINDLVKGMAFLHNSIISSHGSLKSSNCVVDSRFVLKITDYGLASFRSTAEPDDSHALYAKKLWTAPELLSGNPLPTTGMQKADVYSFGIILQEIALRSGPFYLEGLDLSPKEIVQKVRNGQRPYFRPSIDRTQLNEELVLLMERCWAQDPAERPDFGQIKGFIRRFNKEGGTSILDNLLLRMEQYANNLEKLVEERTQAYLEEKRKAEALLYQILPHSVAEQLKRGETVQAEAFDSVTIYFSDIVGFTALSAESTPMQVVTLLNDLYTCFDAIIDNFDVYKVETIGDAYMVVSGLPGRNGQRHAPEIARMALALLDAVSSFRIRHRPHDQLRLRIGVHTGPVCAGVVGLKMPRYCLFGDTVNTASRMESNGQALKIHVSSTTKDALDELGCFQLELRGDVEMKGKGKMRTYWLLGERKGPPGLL
Atrial natriuretic peptide receptor 1 (Homo sapiens), sequence (P16066 whole entry, looked up): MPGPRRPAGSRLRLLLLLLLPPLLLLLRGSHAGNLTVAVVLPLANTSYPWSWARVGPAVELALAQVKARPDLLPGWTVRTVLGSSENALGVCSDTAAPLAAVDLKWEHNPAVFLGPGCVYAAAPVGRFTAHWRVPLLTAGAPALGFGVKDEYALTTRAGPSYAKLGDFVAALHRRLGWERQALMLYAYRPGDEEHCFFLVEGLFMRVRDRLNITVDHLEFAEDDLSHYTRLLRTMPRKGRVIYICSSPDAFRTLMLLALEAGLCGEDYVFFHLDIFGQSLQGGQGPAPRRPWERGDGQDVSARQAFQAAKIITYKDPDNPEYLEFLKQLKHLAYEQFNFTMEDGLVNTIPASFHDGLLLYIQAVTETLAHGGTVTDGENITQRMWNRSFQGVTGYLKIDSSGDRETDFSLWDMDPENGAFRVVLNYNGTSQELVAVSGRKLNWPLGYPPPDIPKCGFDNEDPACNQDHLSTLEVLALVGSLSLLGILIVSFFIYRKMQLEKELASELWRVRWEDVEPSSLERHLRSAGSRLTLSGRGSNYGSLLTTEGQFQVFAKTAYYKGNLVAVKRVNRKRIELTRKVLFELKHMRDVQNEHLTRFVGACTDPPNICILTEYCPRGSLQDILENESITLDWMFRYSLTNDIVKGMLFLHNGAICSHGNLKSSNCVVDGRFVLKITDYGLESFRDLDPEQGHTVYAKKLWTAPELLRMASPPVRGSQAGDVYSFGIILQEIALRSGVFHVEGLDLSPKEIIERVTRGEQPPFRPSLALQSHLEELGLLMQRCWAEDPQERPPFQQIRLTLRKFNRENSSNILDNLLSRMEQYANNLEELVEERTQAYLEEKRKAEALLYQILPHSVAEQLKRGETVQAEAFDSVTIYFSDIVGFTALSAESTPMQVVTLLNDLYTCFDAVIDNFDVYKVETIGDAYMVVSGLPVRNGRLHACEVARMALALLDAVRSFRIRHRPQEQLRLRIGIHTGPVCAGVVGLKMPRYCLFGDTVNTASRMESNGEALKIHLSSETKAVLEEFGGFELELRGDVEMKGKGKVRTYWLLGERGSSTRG
Tyrosine-protein phosphatase non-receptor type substrate 1 (Homo sapiens) + Leukocyte surface antigen CD47 (Homo sapiens), sequence (P78324 whole entry, looked up): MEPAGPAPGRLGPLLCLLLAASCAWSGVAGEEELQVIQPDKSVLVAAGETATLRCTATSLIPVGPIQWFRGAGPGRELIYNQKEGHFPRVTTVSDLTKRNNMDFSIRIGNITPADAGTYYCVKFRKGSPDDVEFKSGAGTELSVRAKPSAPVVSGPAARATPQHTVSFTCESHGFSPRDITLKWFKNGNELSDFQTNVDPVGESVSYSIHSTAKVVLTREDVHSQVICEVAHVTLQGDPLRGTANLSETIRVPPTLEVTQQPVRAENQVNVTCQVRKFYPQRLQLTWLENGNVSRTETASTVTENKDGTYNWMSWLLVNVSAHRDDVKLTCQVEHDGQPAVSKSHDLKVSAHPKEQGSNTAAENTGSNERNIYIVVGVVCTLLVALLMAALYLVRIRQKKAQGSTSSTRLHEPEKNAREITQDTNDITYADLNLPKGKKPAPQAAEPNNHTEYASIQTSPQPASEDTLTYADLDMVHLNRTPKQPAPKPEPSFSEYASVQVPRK
Tyrosine-protein phosphatase non-receptor type substrate 1 (Homo sapiens) + Leukocyte surface antigen CD47 (Homo sapiens), sequence (Q08722 whole entry, looked up): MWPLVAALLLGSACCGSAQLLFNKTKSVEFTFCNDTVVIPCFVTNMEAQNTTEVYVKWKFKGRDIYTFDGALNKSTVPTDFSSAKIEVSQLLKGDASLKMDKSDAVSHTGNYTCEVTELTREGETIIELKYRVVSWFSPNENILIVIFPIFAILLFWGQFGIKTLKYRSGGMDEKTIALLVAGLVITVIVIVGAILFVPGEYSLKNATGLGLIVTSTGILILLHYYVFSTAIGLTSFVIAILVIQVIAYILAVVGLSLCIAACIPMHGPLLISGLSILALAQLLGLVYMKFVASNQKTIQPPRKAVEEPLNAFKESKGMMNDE

With `CC(N)C12CC3CC(CC(C3)C1)C2` (stereo unspecified) the Potency [1] was “inactive”, the Potency [2] was “inactive” and the Potency [3] was “inactive”. The Potency [4] was “inactive”, the Potency [5] was “inactive” and the Potency [6] was “inactive”. For the same molecule, the Potency [7] was “inactive”, the Potency [8] was “inactive” and the Potency [9] was “inactive”.

In the case of `Cn1nnc2c(C(N)=O)ncn2c1=O`, the Potency [1] is reported as “inactive”, the Potency [2] is reported as “inactive” and the Potency [3] is reported as “inactive”. The Potency [4] was “inactive”, the Potency [5] was “inactive” and the Potency [7] was “inactive”. For the same molecule, the Potency [9] was “inactive”.

For `Nc1nc(=S)c2[nH]cnc2[nH]1`, the Potency [1] was “inactive”, the Potency [10] was “inactive” and the Potency [2] was 0.935 µM (active). For the same molecule, the Potency [3] was 0.935 µM (active), the Potency [5] was 0.526 µM (active) and the Potency [8] was 5.8 µM (active) and 1.18 µM (active). For the same molecule, the Potency [9] was “inactive”.

In the case of `COc1cnc(NS(=O)(=O)c2ccc(N)cc2)nc1`, the Potency [1] is reported as “inactive”, the Potency [2] is reported as “inactive” and the Potency [3] is reported as “inactive”. For the same molecule, the Potency [4] was “inactive”, the Potency [5] was “inactive” and the Potency [6] was “inactive”. For the same molecule, the Potency [7] was “inactive” and the Potency [9] was “inactive”.

In the case of `CN1CCN(c2c(F)cc3c(=O)c(C(=O)O)cn(CCF)c3c2F)CC1`, the Potency [1] is reported as “inactive”, the Potency [2] is reported as “inactive” and the Potency [3] is reported as “inactive”. For the same molecule, the Potency [4] was “inactive”, the Potency [5] was “inactive” and the Potency [6] was “inactive”. The Potency [7] was “inactive” and the Potency [9] was “inactive”.

For `C#CCN[C@@H]1CCc2ccccc21`, the Potency [1] was “inactive”, the Potency [2] was “inactive” and the Potency [3] was “inactive”. The Potency [4] was “inactive”, the Potency [5] was “inactive” and the Potency [6] was “inactive”. The Potency [7] was “inactive”, the Potency [8] was “inactive” and the Potency [9] was “inactive”.

With `CC(C)C1CCC(C(=O)N[C@H](Cc2ccccc2)C(=O)O)CC1` (stereo partly specified) the Potency [1] was “inactive”, the Potency [2] was “inactive” and the Potency [3] was “inactive”. The Potency [4] was “inactive”, the Potency [5] was “inactive” and the Potency [6] was “inactive”. The Potency [7] was “inactive”, the Potency [8] was “inactive” and the Potency [9] was “inactive”.

With `O=c1oc2c(O)c(O)cc3c(=O)oc4c(O)c(O)cc1c4c23` the Potency [1] was “inactive”, the Potency [2] was “inactive” and the Potency [3] was “inactive”. The Potency [4] was “inactive”, the Potency [5] was “inactive” and the Potency [6] was “inactive”. For the same molecule, the Potency [7] was “inactive”, the Potency [8] was “inactive” and the Potency [9] was “inactive”.

In the case of `O=NN(CCCl)C(=O)NC1CCCCC1`, the Potency [1] is reported as “inactive”, the Potency [2] is reported as “inactive” and the Potency [3] is reported as “inactive”. For the same molecule, the Potency [4] was “inactive”, the Potency [5] was “inactive” and the Potency [6] was “inactive”. The Potency [7] was “inactive” and the Potency [9] was “inactive”.

For `Cc1nnc(C(=O)NC(C)(C)c2nc(C(=O)NCc3ccc(F)cc3)c(O)c(=O)n2C)o1`, the Potency [1] was “inactive”, the Potency [2] was “inactive” and the Potency [3] was “inactive”. For the same molecule, the Potency [4] was “inactive”, the Potency [5] was “inactive” and the Potency [8] was “inactive”. The Potency [9] was “inactive”.

With `COC(=O)Nc1nc2ccc(S(=O)c3ccccc3)cc2[nH]1` (stereo unspecified) the Potency [1] was “inactive”, the Potency [2] was 11.8 µM (active) and the Potency [3] was 18.7 µM (active). For the same molecule, the Potency [4] was 13.2 µM (active), the Potency [5] was 11.8 µM (active) and the Potency [8] was 10.5 µM (active). For the same molecule, the Potency [9] was “inactive”.

In the case of `COc1cc2ncnc(Nc3cccc(Cl)c3)c2cc1OC`, the Potency [2] is reported as 0.118 µM (active), the Potency [3] is reported as 4.18 µM (active) and the Potency [5] is reported as 16.6 µM (active). For the same molecule, the Potency [11] was “inactive”, the Potency [12] was “inactive” and the Potency [13] was “inactive”. The Potency [9] was “inactive” and the outcome [14] was “inactive”.

In the case of `COc1ccc2c(c1)c(CC(=O)OCC(=O)O)c(C)n2C(=O)c1ccc(Cl)cc1`, the Potency [10] is reported as “inactive”, the Potency [2] is reported as “inactive” and the Potency [3] is reported as “inactive”. For the same molecule, the Potency [4] was “inactive”, the Potency [5] was “inactive” and the Potency [9] was “inactive”.

In the case of `NC(N)=NC(N)=NCCc1ccccc1`, the Potency [2] is reported as 11.8 µM (active), the Potency [3] is reported as 18.7 µM (active) and the Potency [4] is reported as 16.6 µM (active). The Potency [6] was “inactive”, the Potency [7] was “inactive” and the Potency [8] was “inactive”. For the same molecule, the Potency [9] was “inactive”.

In the case of `COc1ccc(C(=O)CC(=O)c2ccc(C(C)(C)C)cc2)cc1`, the Potency [10] is reported as “inactive”, the Potency [2] is reported as 1.05 µM (active) and the Potency [3] is reported as 1.66 µM (active). For the same molecule, the Potency [4] was 2.09 µM (active), the Potency [5] was 1.66 µM (active) and the Potency [7] was “inactive”. The Potency [8] was “inactive” and the Potency [9] was “inactive”.

With `CC(=O)Oc1ccccc1C(=O)Nc1ncc([N+](=O)[O-])s1` the Potency [2] was 21.5 µM (active), the Potency [3] was 19.1 µM (active) and the Potency [4] was 21.5 µM (active). For the same molecule, the Potency [5] was 21.5 µM (active), the Potency [7] was “inactive” and the Potency [9] was “inactive”.

For `COC(=O)Nc1nc2ccc(C(=O)c3ccccc3)cc2[nH]1`, the Potency [2] was 0.662 µM (active), the Potency [3] was 1.48 µM (active) and the Potency [4] was 0.526 µM (active). The Potency [5] was 0.418 µM (active), the Potency [6] was “inactive” and the Potency [7] was “inactive”. The Potency [8] was 699 nM (active) and 2.96 µM (active) and the Potency [9] was “inactive”.

With `COc1cc(NS(=O)(=O)c2ccc(N)cc2)nc(OC)n1` the Potency [10] was “inactive”, the Potency [2] was “inactive” and the Potency [3] was “inactive”. For the same molecule, the Potency [4] was “inactive”, the Potency [5] was “inactive” and the Potency [6] was “inactive”. For the same molecule, the Potency [7] was “inactive”, the Potency [8] was “inactive” and the Potency [9] was “inactive”.

With `O=C(O)CCn1c2c(c3ccccc31)C[C@H](NS(=O)(=O)c1ccc(F)cc1)CC2` the Potency [2] was “inactive”, the Potency [3] was “inactive” and the Potency [4] was “inactive”. For the same molecule, the Potency [5] was “inactive”, the Potency [8] was “inactive” and the Potency [9] was “inactive”.

For `Cc1ccc(S(=O)(=O)N[C@@H](Cc2ccccc2)C(=O)CCl)cc1`, the Potency [10] was “inactive”, the Potency [2] was 26.4 µM (active) and the Potency [3] was 18.7 µM (active). For the same molecule, the Potency [4] was 16.6 µM (active), the Potency [5] was 14.8 µM (active) and the Potency [11] was 3.29 µM (active). The Potency [12] was 12 µM (active), the Potency [13] was 5.85 µM (active) and the Potency [9] was “inactive”. The outcome [14] was “inactive”.
